# Measurements: PubChem BioAssay AID1159580 (chemical genetic matrix, 2015)
# The whole screen tested about 5,500 compounds, of which about 2,000 (36%) were called active. Not shown: some 18% with an inconclusive outcome. The list shows a part of the results. Unmarked numbers belong to inactive results. Cut-off read from the data, not from the text of the source: active = normalized growth mostly below about 0.91 (no sharp cut-off); inconclusive = no clear call, values can overlap the other calls; inactive = mostly above about 0.92.
# Test: chemical genetic growth profiling, strain panel (AID 1159580);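 note: tested at 20 µM; growth read once vehicle control cultures reached saturation at 30 °C; 1 = growth at the plate median or of vehicle wells; lower values mean less growth of the strain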
# Conditions: S. cerevisiae deletion strains, growth OD
structure (smiles),measurement,setting,value
C/C(=N/NC(=S)NCC(C)(C)C)c1cc(F)cc(Cl)c1O,normalized growth,"locus YAR019C, strain CDC15, hits give low values",0.963
same,normalized growth,"locus YBL105C, strain PKC1, hits give low values",0.961
same,normalized growth,"locus YBR135W, strain CKS1, hits give low values",0.956
same,normalized growth,"locus YBR136W, strain MEC1, hits give low values",0.959
same,normalized growth,"locus YBR160W, strain CDC28, hits give low values",0.97
same,normalized growth,"locus YDL017W, strain CDC7, hits give low values",0.953
same,normalized growth,"locus YDL028C, strain MPS1, hits give low values",0.959
same,normalized growth,"locus YDL101C, strain DUN1, hits give low values",0.967
same,normalized growth,"locus YDL108W, strain KIN28, hits give low values",0.972
same,normalized growth,"locus YDL132W, strain cdc53, hits give low values",0.98
same,normalized growth,"locus YDL214C, strain PRR2, hits give low values",0.942
same,normalized growth,"locus YDR052C, strain DBF4, hits give low values",0.971
same,normalized growth,"locus YDR054C, strain cdc34, hits give low values",0.976
same,normalized growth,"locus YDR226W, strain ADK1, hits give low values",0.965
same,normalized growth,"locus YDR477W, strain SNF1, hits give low values",0.928
same,normalized growth,"locus YER123W, strain YCK3, hits give low values",0.928
same,normalized growth,"locus YER133W, strain GLC7, hits give low values",0.955
same,normalized growth,"locus YFL009W, strain cdc4, hits give low values",0.966
same,normalized growth,"locus YFL029C, strain CAK1, hits give low values",0.953
same,normalized growth,"locus YFR003C, strain YPI1, hits give low values",0.963
same,normalized growth,"locus YFR019W, strain FAB1, hits give low values",0.992
same,normalized growth,"locus YFR028C, strain CDC14, hits give low values",0.961
same,normalized growth,"locus YGR040W, strain KSS1, hits give low values",0.922
same,normalized growth,"locus YGR052W, strain FMP48, hits give low values",0.938
same,normalized growth,"locus YGR092W, strain DBF2, hits give low values",0.716
same,normalized growth,"locus YHR030C, strain SLT2, hits give low values",0.681 (active)
same,normalized growth,"locus YHR079C, strain IRE1, hits give low values",0.784
same,normalized growth,"locus YHR082C, strain KSP1, hits give low values",0.964
same,normalized growth,"locus YHR205W, strain SCH9, hits give low values",0.941
same,normalized growth,"locus YIL147C, strain SLN1, hits give low values",0.963
same,normalized growth,"locus YJL095W, strain BCK1, hits give low values",0.852
same,normalized growth,"locus YJL128C, strain PBS2, hits give low values",0.952
same,normalized growth,"locus YJL157C, strain FAR1, hits give low values",0.936
same,normalized growth,"locus YJR016C, strain ILV3, hits give low values",0.961
same,normalized growth,"locus YJR066W, strain TOR1 (second series), hits give low values",0.868
same,normalized growth,"locus YJR066W, strain TOR1, hits give low values",0.894
same,normalized growth,"locus YKL048C, strain ELM1, hits give low values",0.946
same,normalized growth,"locus YKL067W, strain YNK1, hits give low values",0.962
same,normalized growth,"locus YKL101W, strain HSL1, hits give low values",0.923
same,normalized growth,"locus YKL193C, strain SDS22, hits give low values",0.966
same,normalized growth,"locus YKL203C, strain TOR2, hits give low values",0.94
same,normalized growth,"locus YLR113W, strain HOG1, hits give low values",0.735 (active)
same,normalized growth,"locus YLR133W, strain CKI1, hits give low values",0.884
same,normalized growth,"locus YLR403W, strain SFP1, hits give low values",0.837
same,normalized growth,"locus YML070W, strain DAK1, hits give low values",0.941
same,normalized growth,"locus YMR001C, strain CDC5, hits give low values",0.961
same,normalized growth,"locus YMR205C, strain PFK2 (second series), hits give low values",0.939
same,normalized growth,"locus YMR277W, strain FCP1, hits give low values",0.96
same,normalized growth,"locus YNL006W, strain LST8, hits give low values",0.972
same,normalized growth,"locus YNL020C, strain ARK1, hits give low values",0.837
same,normalized growth,"locus YNL161W, strain CBK1, hits give low values",0.956
same,normalized growth,"locus YNL183C, strain NPR1, hits give low values",0.947
same,normalized growth,"locus YNL207W, strain RIO2, hits give low values",0.962
same,normalized growth,"locus YNL222W, strain SSU72, hits give low values",0.959
same,normalized growth,"locus YNL307C, strain MCK1 (second series), hits give low values",0.883
same,normalized growth,"locus YOL078W, strain AVO1, hits give low values",0.974
same,normalized growth,"locus YOL136C, strain PFK27, hits give low values",0.948
same,normalized growth,"locus YOR061W, strain CKA2, hits give low values",0.869
same,normalized growth,"locus YOR119C, strain RIO1, hits give low values",0.984
same,normalized growth,"locus YOR231W, strain MKK1, hits give low values",0.837
same,normalized growth,"locus YOR329C, strain SCD5, hits give low values",0.964
same,normalized growth,"locus YPL031C, strain PHO85, hits give low values",0.915
same,normalized growth,"locus YPL153C, strain RAD53, hits give low values",0.913
same,normalized growth,"locus YPL204W, strain HRR25, hits give low values",0.92
same,normalized growth,"locus YPL209C, strain IPL1, hits give low values",0.959
same,normalized growth,"locus YPL256C, strain CLN2, hits give low values",0.782 (active)
same,normalized growth,"locus YPR025C, strain CCL1, hits give low values",0.965
same,normalized growth,"locus YPR106W, strain ISR1, hits give low values",0.989
same,normalized growth,"locus YPR111W, strain DBF20, hits give low values",0.968
same,normalized growth,"strain NNK1, hits give low values",0.973
same,normalized growth,"strain TSCII, hits give low values",0.956
